# EPAC2 antagonist = EPAC2 (human) antagonism; Potency, µM (highest dose often 114 µM), for the others: at the top dose activity, negative = inhibition, hits mostly inhibitors; 0.18% of 360,000 active; Q8WZA2; EPAC2 GEF exchange of Rap1B-BODIPY-GDP, fluorescence; AID 720708; also: % is scaled to controls: 0 for no effect and ±100 for the full control effect; nearly all actives have a fitted effect of over 45% in size
# EPAC1 antagonist = antagonists of human EPAC1. EPAC1 GEF assay, Rap1b-BODIPY-GDP exchange fluorescence. Potency, µM (doses to about 115 µM), without a hit: top-dose activity change, negative = inhibition, most hits filed as inhibitors. 0.14% of 360,000 active. AID 720709;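 also: plate controls were vehicle for no effect and positive control for full effect; nearly all actives have a fitted effect of over 50% in size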
# USP1-UAF1 inh = USP1/UAF1 (human) deubiquitinase inhibition; O94782; recombinant USP1/UAF1, Ub-Rhodamine cleavage fluorescence; Potency, µM (doses to about 57.1 µM), inactives show top-dose activity change, negative = inhibition, hits mostly inhibitors; 0.23% of 390,000 active; also: % is scaled to controls: 0 for no effect and ±100 for the full control effect; nearly all actives have a fitted effect of over 60% in size
#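 Step one: compound is pinned into 1nM USP1/UAF1 in HEPES pH 7.8 buffer with TCEP. Step two: 15 min room-temperature incubation. Step three: Ub-Rho (150nM final) starts cleavage, tracked by fluorescence over six one-minute reads.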
# ALOX12 inh = inhibitors of human 12S-lipoxygenase ALOX12; P18054; purified 12hLO, xylenol orange hydroperoxide absorbance; Potency, µM (series often up to 108 µM), for the others: at the top dose activity change, negative = inhibition, actives largely listed as inhibitors; 1.1% of 580,000 active; AID 1671190; also: % is scaled to controls: 0 for no effect and ±100 for the full control effect
# Target sequence (P18054 whole entry, looked up): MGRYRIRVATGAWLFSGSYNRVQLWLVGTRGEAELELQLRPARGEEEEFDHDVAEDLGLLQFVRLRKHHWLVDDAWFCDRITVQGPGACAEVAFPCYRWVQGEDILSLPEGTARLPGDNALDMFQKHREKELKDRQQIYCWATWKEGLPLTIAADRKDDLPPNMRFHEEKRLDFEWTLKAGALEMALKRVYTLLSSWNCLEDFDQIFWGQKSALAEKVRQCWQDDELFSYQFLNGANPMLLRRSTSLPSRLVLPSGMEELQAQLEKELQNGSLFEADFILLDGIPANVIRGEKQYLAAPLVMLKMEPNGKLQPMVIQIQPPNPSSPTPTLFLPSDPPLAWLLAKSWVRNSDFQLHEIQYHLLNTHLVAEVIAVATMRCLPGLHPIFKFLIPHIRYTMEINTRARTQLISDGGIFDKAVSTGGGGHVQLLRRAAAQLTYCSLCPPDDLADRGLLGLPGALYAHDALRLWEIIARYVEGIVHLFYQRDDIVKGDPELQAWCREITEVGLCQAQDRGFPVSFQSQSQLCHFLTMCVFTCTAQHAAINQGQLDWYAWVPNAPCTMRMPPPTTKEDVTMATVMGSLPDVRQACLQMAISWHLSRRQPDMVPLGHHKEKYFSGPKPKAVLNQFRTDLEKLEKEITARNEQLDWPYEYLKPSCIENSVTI
#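 Purified human 12hLO (150 nM final) in 25 mM Hepes, 0.01% Triton X-100, pH 7.0 was preincubated 15 min at room temperature with compound. Then 40 uM arachidonic acid was added, 30 min. Hydroperoxide was read by Fe-XO absorbance ratio 573/405 nm.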
# EPAC2 ag = EPAC2 (human) agonism; Q8WZA2; EPAC2 activation, biochemical qHTS; response scale: 100% = 6.5 mM cAMP response; Potency, µM (series often up to 154 µM), for inactives: at the top dose activation, hits mostly activators; 0.079% of 360,000 active; also: nearly all actives have a fitted effect of over 50% in size
#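 Setup: EPAC2 100 nM, labeled Rap1B complex 250 nM, free GDP 50 uM. Compound titrations pinned in, brief spin, 5 min room temperature incubation. Kinetic fluorescence read over 30 min, normalized to 6.5 mM cAMP.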
# EPAC1 ag = agonists of human EPAC1; O95398; EPAC1 agonist qHTS, biochemical assay; response scale: 100% = response to 6.5 mM cAMP; Potency, µM (titrated, usually from 154 µM), inactives show at the highest dose activation, usual class: activators; 0.073% of 360,000 active; AID 720707; also: nearly all actives have a fitted effect of over 60% in size
#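 Nucleotide exchange by EPAC1 (100 nM) on Rap1B–BODIPY-GDP (250 nM) in the presence of 50 uM GDP is tracked fluorescently at 480/540 nm over 30 min. Signals are normalized to a 6.5 mM cAMP control.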
# Starred values were filed as active, the others as inactive; ? = inconclusive; . = no result given; [ ] = remark or other dose. Rows were chosen to be rich in hits. Some 1.3% of all compounds tested hit in one or more screens of this group. Calls follow the shape of the dose curve; as a rule, active = well fitted curve in the direction sought with a large enough effect; inconclusive = small, poorly fitted or top-dose-only effect, or another doubt; inactive = no such curve, though single readings can be large; an effect the other way counts as inactive or inconclusive. Potency is read from the fitted curve at half-maximal effect.
SMILES,EPAC2 antagonist,EPAC1 antagonist,USP1-UAF1 inh,ALOX12 inh,EPAC2 ag,EPAC1 ag
O=C(Nc1cccc(Cl)c1)OCCOCCOC(=O)Nc1cccc(Cl)c1,-17.5%,-16.6%,-6.9%,-3.8%,-0.9%,-0.2%
OCCOCCN1CCN(C2=Nc3ccccc3Sc3ccccc32)CC1,1.8%,-9.5%,13.7%,-0.4%,3.1%,3.7%
N#CC(C#N)=C1NC2(CCCCC2)Cc2ccccc21,-14.1%,-20.6%,-18.7%,?,3.0%,6.8%
Cn1c(=O)c(Oc2ccc(F)cc2F)cc2cnc(NC3CCOCC3)nc21,.,.,.,17.2µM*,.,.
Cc1ccc(OC2(C(=O)NC(C)c3nn[nH]n3)CCNCC2)cc1 (centres undefined),.,.,.,-7.3%,.,.
COc1cccc(CN(C)CC(=O)Nc2cc(C)nn2-c2cc(C)ccc2C)c1,.,.,.,42.7%,.,.
Cc1ccccc1CN1CCN(c2nc3c(c(=O)[nH]c(=O)n3C)n2C/C=C/c2ccccc2)CC1,.,.,.,14.8%,.,.
CC1=C[C@@H](CNC(=O)CN(C)C)[C@H](C(C)C)C[C@H]1Cc1nc2ccc(C)cc2[nH]1,.,.,.,41.4%[176 µM],.,.
C/C(=N\NC(=O)c1cc(O)ccc1O)c1cccc(NC(=O)c2cccc(Cl)c2)c1,6.1%,?,-25.4%,?,7.8%,-0.5%
CC(C)c1cc(C(C)C)c(CC(=O)NS(=O)(=O)Oc2c(C(C)C)cccc2C(C)C)c(C(C)C)c1,.,.,.,24.3µM*,.,.
Cc1[nH]c2ccccc2c1C(=O)CSc1ccc(Cl)cc1,1.6%,?,-20.7%,-20.5%,-4.2%,-7.0%
Clc1cccc(CN2CCSCC2)c1,-10.8%,-6.7%,-0.1%,0.355µM*,3.5%,8.9%
Oc1ccc(/C=N/NC(=S)NCc2ccco2)cc1,9.7%[57.1 µM],3.1%,-19.6%,-19.2%,2.8%,1.6%
CC(=O)Nc1cccc(-c2cnc3ccc(Cc4ccc(F)c(F)c4)nn23)c1,.,.,.,-58.5%,.,.
O=c1c(/C=C(\O)c2ccccc2)nc2ccccc2n1-c1ccccc1,103.9%,395.8%,?,60.2%,100µM*,100µM*
COc1ccccc1N1N=C(C(=O)c2ccccc2)C2C(=O)N(c3ccc(Br)cc3)C(=O)C21 (centres undefined),44.7µM*,?,?,-21.9%,25.8%,?
O=c1[nH][nH]c2c(N=Cc3ccccc3O)ccc(F)c12,3.9%,39.8µM*,28.2µM*,.,-1.4%,3.5%
O=C1Nc2cc(C(=O)NCCN3CCCCCC3)ccc2S/C1=C/c1ccccc1F,10.8%,1.8%,-25.3%,28.2µM*,3.1%,-3.0%
Cc1nc2ccccc2c(C)c1CC(=O)NCC1CC1,.,.,.,0.1%,.,.
N#C/C(=C(/O)C(Cl)(Cl)Cl)c1nc2ccccc2[nH]1,12.6µM*,-7.4%,-8.0%,0.0%,-1.4%,-1.7%
CSc1ccccc1C(=O)Nc1ncn[nH]1,-6.7%,-12.7%,-14.1%,11.2µM*,-2.1%,-2.5%
CCC(CC)NC(=O)C1CCc2nc(N3CCN(C(=O)C(C)C)CC3)sc2C1 (centres undefined),.,.,.,35.5µM*,.,.
O=C(O)Cc1sc(Nc2cccc3ccccc23)nc1-c1ccccc1,3.3%,-15.2%,-17.9%,?,7.9%,2.4%
FC(F)(F)c1cccc(N/N=C/c2ccc(Br)cc2)c1,.,.,.,0.794µM*,.,.
CNC(=O)CCn1ncc2cc(OCc3ccccc3-c3c(Cl)cccc3OC)ccc21,.,.,.,-10.7%,.,.
SMILES,EPAC2 antagonist,EPAC1 antagonist,USP1-UAF1 inh,ALOX12 inh,EPAC2 ag,EPAC1 ag
O=C(COc1ccc(-n2cnnn2)cc1)N1CCN(S(=O)(=O)c2ccc3ccccc3c2)CC1,.,.,.,44.7µM*,.,.
CNC(=O)c1nc(C)n(-c2ccc(Cl)cc2Cl)n1,-9.6%,7.6%,-2.1%,-9.9%,7.1%,11.0%
CCOc1ccc(Nc2nc(C)c(NC(=O)c3ccc(C)cc3)c(Nc3ccc(OCC)cc3)n2)cc1,.,.,-21.4%,22.4µM*,.,.
CCCNC(=S)Nc1cccc(C)c1,.,.,.,-18.8%,.,.
O=C(Cc1csc(NC(=O)c2ccccc2)n1)NO,8.2%,-10.6%,-14.4%,-4.9%,0.9%,-13.0%
COc1ccc(NC(=O)CCc2c(C)c3ccc(OC)cc3oc2=O)cc1,.,.,.,45.2%,.,.
O=C(OCC(=O)C12CC3CC(CC(C3)C1)C2)c1c(F)cccc1F,.,.,.,-2.3%,.,.
Cn1c(=O)[nH]c(=O)c2c1nc(SCC(N)=O)n2CCCc1ccccc1,.,.,.,16.3%,.,.
Cc1ccc(CN(C(=O)Nc2cccc(Cl)c2)c2ccccn2)o1,.,.,.,0.3%,.,.
O=C(c1ccc(F)cc1)N(c1ccccc1F)C(CCc1ccccc1)c1nc2ccccc2[nH]1 (centres undefined),.,.,.,5.01µM*,.,.
CCCOc1ccc(C(N)=O)cc1,.,.,.,55.7%,.,.
O=S(=O)(Nc1c(S(=O)(=O)c2ccccc2)c2nc3ccccc3nc2n1C1CCCCC1)c1ccccc1,?,39.8µM*,3.16µM*,39.8µM*,-3.2%,4.5%
CCSc1nc(C)cc(C)c1S(=O)(=O)c1ccccc1C,?,-6.0%,-13.7%,0.0%,14.8%,7.1%
CCCCCn1nc(C(=O)Nc2ccc(Br)cc2F)c2ccccc2c1=O,.,.,.,10.0%,.,.
COc1ccc(C(=O)COc2ccc(C#N)cc2OC)cc1F,.,.,.,-4.4%,.,.
Cc1cccc(NC(=O)Oc2ccc(Cl)c3cccnc23)c1,-11.1%,-4.2%,-27.0%,39.8µM*,-0.8%,0.7%
CCNC(=O)[C@@H]1C[C@H](NC(=O)c2ccccc2)CN1Cc1scnc1C,.,.,.,2.6%,.,.
NS(=O)(=O)c1cccc(NC(=S)NC(=O)C23CC4CC(CC(C4)C2)C3)c1,-5.7%,-24.6%,-16.7%,31.6µM*,14.6%,24.6%
Cc1nc2ccc(S(=O)(=O)CCC(=O)Nc3ccc(F)cc3C)cc2s1,.,.,11.7%,22.4µM*,.,.
O=C(O)CCCc1nc2ccccc2c2nc(=O)c(-c3ccccc3)nn12,.,.,.,6.6%,.,.
Cc1ccc(C(=O)OCC(=O)Nc2sc3c(c2C#N)CCCCC3)cc1NC(=O)c1ccco1,18.8%,12.0%,-23.3%,0.0%,11.1%,9.4%
CC(C)(C)c1ccc(OCCC(=O)OCC(=O)Nc2ccc(N3CCOCC3)cc2)cc1,-1.6%,-16.5%,-22.2%,?,-14.7%,70.8µM*
CCc1ccc2cc(-c3ccc(C)c(C)c3)cn2c1,.,.,.,25.1µM*,.,.
CNC(=O)CCn1ncc2cc(OCc3ccccc3-c3ccccc3COC)ccc21,.,.,.,1.4%[176 µM],.,.
CC(C)(C)N1CC(c2nc3ccccc3n2CCOc2ccccc2)CC1=O (centres undefined),-11.4%,9.5%,-15.1%,2.3%,10µM*,-5.4%
Cc1cc(=O)c(C(=O)N2CCN(S(=O)(=O)c3ccc(F)c(F)c3)CC2)nn1-c1ccccc1F,.,.,.,16.1%,.,.
O=C(Nc1nnc(-c2ccco2)o1)c1ccc(Cl)cc1,-2.8%,-4.4%,-16.8%,25.1µM*,1.4%,6.7%
CCN(CC)CCCN1C=C2C(=O)C(C)(OC(=O)CCC(=O)OC)C(=O)C(Br)=C2C=C1c1ccc(OC)cc1 (centres undefined),9.0%,-22.0%,?,?,10.6%,-16.8%

# Source: PubChem BioAssay (National Center for Advancing Translational Sciences (NCATS))
